Where a name gives a salt, the structure may show the parent alone. ± gives the standard deviation of the averaged measurements.
Legend:
Experiment in all cases: growth (OD600 after 10 h); higher = more growth (less inhibition)
[1] = tested on: E. coli TESEC Alr+ wild-type control; details: compound 0.1 mM; raw OD600 reference: median of DMSO wells 0.241, cell-free background 0.041
Experimental: (§1)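 TESEC Mtb Alr E. coli, or the Alr+ wild-type control, in 384-well plates with Prestwick library compounds at 0.1 mM and 1% DMSO, across arabinose induction levels of 1E3 to 1E7 nM. Growth is read as OD600 after 10 h at 37 °C in triplicate biological replicates.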

[2] = tested on: E. coli TESEC Mtb Alr; details: compound 0.1 mM
Experimental: as §1

[3] = tested on: E. coli TESEC Mtb Asd; details: compound 0.1 mM
Experimental: (§2)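 TESEC E. coli strains in which the native enzyme is deleted and replaced by arabinose-inducible Mtb Asd, DapB, CysH or TrpD, each grown in its selective medium. Strains were screened against the Prestwick library at 0.1 mM and 1% DMSO in 384-well format at low and high arabinose induction. Growth is read as OD600 after 10 h in triplicate.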

[4] = tested on: E. coli TESEC Mtb DapB; details: compound 0.1 mM
Experimental: as §2

[5] = tested on: E. coli TESEC Alr+ wild-type control; details: compound 0.1 mM; raw OD600 reference: median of DMSO wells 0.49, cell-free background 0.052
Experimental: (§3)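 TESEC Mtb Alr E. coli (ΔaraC ΔtolC ΔentC Δalr ΔdadX, arabinose-inducible Mtb Alr) or the Alr+ wild-type control strain, grown in defined M9-fructose medium without D-alanine in 96-well plates with Prestwick library compounds at 0.1 mM and 1% DMSO. Low Alr induction is 0.1 µM arabinose and high induction is 10 mM arabinose.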

[6] = tested on: E. coli TESEC Mtb Alr; details: compound 0.1 mM; remark: listed apart in the source
Experimental: as §3

[7] = arabinose 1000 nM, raw OD600 reference: median of DMSO wells 0.294, cell-free background 0.041
[8] = arabinose 10000 nM, raw OD600 reference: median of DMSO wells 0.264, cell-free background 0.041
[9] = arabinose 100000 nM, raw OD600 reference: median of DMSO wells 0.201, cell-free background 0.041
[10] = arabinose 1000000 nM, raw OD600 reference: median of DMSO wells 0.193, cell-free background 0.041
[11] = arabinose 10000000 nM, raw OD600 reference: median of DMSO wells 0.146, cell-free background 0.041
[12] = arabinose induction (level): High, raw OD600 reference: median of DMSO wells 0.331, cell-free background 0.041
[13] = arabinose induction (level): Low, raw OD600 reference: median of DMSO wells 0.417, cell-free background 0.041
[14] = arabinose induction (level): High, raw OD600 reference: median of DMSO wells […], cell-free background 0.041
[15] = arabinose induction (level): Low, raw OD600 reference: median of DMSO wells 0.227, cell-free background 0.041
[16] = arabinose 100 nM, raw OD600 reference: median of DMSO wells 0.413, cell-free background 0.052
[17] = arabinose 10000000 nM, raw OD600 reference: median of DMSO wells […], cell-free background 0.052

Compound | growth [1] | growth [2, 7] | growth [2, 8] | growth [2, 9] | growth [2, 10] | growth [2, 11] | growth [3, 12] | growth [3, 13] | growth [4, 14] | growth [4, 15] | growth [5] | growth [6, 16] | growth [6, 17]
COc1cc(C)nc(-n2nc(C)cc2OC)n1 [Epirizole] | 0.2428 ± 0.0024 | 0.263 ± 0.012 | 0.249 ± 0.0083 | 0.178 ± 0.019 | 0.18 ± 0.0057 | 0.139 ± 0.005 | 0.342 ± 0.051 | 0.465 ± 0.042 | 0.192 ± 0.025 | 0.238 ± 0.054 | 0.493 ± 0.031 | 0.421 ± 0.011 | 0.27 ± 0.12
Nc1nc(/C(=C/CC(=O)O)C(=O)N[C@@H]2C(=O)N3C(C(=O)O)=CCS[C@H]23)cs1 [Ceftibuten] | 0.146 ± 0.0038 | 0.0633 ± 0.0031 | 0.04393 ± 0.00032 | 0.141 ± 0.012 | 0.138 ± 0.0075 | 0.177 ± 0.004 | 0.158 ± 0.0053 | 0.0769 ± 0.00091 | 0.188 ± 0.021 | 0.231 ± 0.034 | 0.252 ± 0.016 | 0.0471 ± 0.00072 | 0.273 ± 0.01
CC(COc1ccccc1)NC(C)C(O)c1ccc(O)cc1 (configuration not stated) [Isoxsuprine hydrochloride] | 0.224 ± 0.0098 | 0.29 ± 0.014 | 0.256 ± 0.003 | 0.183 ± 0.011 | 0.156 ± 0.0029 | 0.157 ± 0.0078 | 0.25 ± 0.081 | 0.402 ± 0.079 | 0.202 ± 0.042 | 0.271 ± 0.028 | 0.5 ± 0.066 | 0.413 ± 0.0062 | 0.34 ± 0.02
CC(=O)OCC1=C(C(=O)O)N2C(=O)[C@@H](NC(=O)Cc3cccs3)[C@H]2SC1 [Cephalothin sodium salt] | 0.305 ± 0.0066 | 0.334 ± 0.017 | 0.209 ± 0.0072 | 0.283 ± 0.03 | 0.172 ± 0.0079 | 0.174 ± 0.0022 | 0.421 ± 0.021 | 0.421 ± 0.058 | 0.206 ± 0.013 | 0.258 ± 0.0063 | 0.447 ± 0.04 | 0.332 ± 0.027 | 0.35 ± 0.015
C[C@@H]1CN(c2c(F)c(N)c3c(=O)c(C(=O)O)cn(C4CC4)c3c2F)C[C@H](C)N1 [Sparfloxacin] | 0.0414 ± 0.0019 | 0.0409 ± 0.0011 | 0.0398 ± 0.0002 | 0.0433 ± 0.0046 | 0.04 ± 0.00078 | 0.04067 ± 0.00038 | 0.04863 ± 0.0004 | 0.0462 ± 0.0031 | 0.0488 ± 0.00061 | 0.04823 ± 0.00038 | 0.0553 ± 0.0029 | 0.0536 ± 0.0018 | 0.051 ± 0.00046
COC(=O)[C@H](c1ccccc1Cl)N1CCc2sccc2C1 [Clopidogrel] | 0.0938 ± 0.0032 | 0.0873 ± 0.0047 | 0.0411 ± 0.0013 | 0.0991 ± 0.004 | 0.0439 ± 0.00078 | 0.0663 ± 0.00069 | 0.158 ± 0.014 | 0.128 ± 0.0029 | 0.153 ± 0.015 | 0.159 ± 0.012 | 0.3176 ± 0.0024 | 0.38 ± 0.016 | 0.0754 ± 0.014
COc1ccc([C@@H]2Sc3ccccc3N(CCN(C)C)C(=O)[C@@H]2OC(C)=O)cc1 [Diltiazem hydrochloride] | 0.184 ± 0.0078 | 0.239 ± 0.01 | 0.274 ± 0.014 | 0.175 ± 0.0049 | 0.139 ± 0.0028 | 0.139 ± 0.0037 | 0.248 ± 0.063 | 0.434 ± 0.098 | 0.184 ± 0.035 | 0.211 ± 0.056 | 0.476 ± 0.011 | 0.413 ± 0.0022 | 0.3 ± 0.013
c1cnc(N2CCN(Cc3ccc4c(c3)OCO4)CC2)nc1 [Piribedil hydrochloride] | 0.2234 ± 0.0017 | 0.273 ± 0.0036 | 0.256 ± 0.0059 | 0.179 ± 0.01 | 0.166 ± 0.0044 | 0.14 ± 0.0043 | 0.218 ± 0.013 | 0.399 ± 0.027 | 0.178 ± 0.01 | 0.202 ± 0.013 | 0.512 ± 0.077 | 0.398 ± 0.014 | 0.366 ± 0.01
CC(C)(C#N)c1cc(Cn2cncn2)cc(C(C)(C)C#N)c1 [Anastrozole] | 0.222 ± 0.0057 | 0.274 ± 0.0032 | 0.272 ± 0.0071 | 0.194 ± 0.009 | 0.183 ± 0.0054 | 0.13 ± 0.0054 | 0.339 ± 0.033 | 0.384 ± 0.038 | 0.194 ± 0.011 | 0.214 ± 0.028 | 0.483 ± 0.03 | 0.409 ± 0.0048 | 0.321 ± 0.016
CC[C@H]1OC(=O)[C@H](C)[C@@H](O[C@H]2C[C@@](C)(OC)[C@@H](O)[C@H](C)O2)[C@H](C)[C@@H](O[C@@H]2O[C@H](C)C[C@H](N(C)C)[C@H]2O)[C@](C)(O)C[C@@H](C)C(=O)[C@H](C)[C@@H](O)[C@]1(C)O [Erythromycin] | 0.04107 ± 0.00038 | 0.0413 ± 0.0016 | 0.03973 ± 5.8e-05 | 0.0421 ± 0.0013 | 0.0401 ± 0.0001 | 0.0414 ± 0.00076 | 0.0563 ± 0.0023 | 0.0536 ± 0.0019 | 0.04857 ± 0.00045 | 0.052 ± 0.0057 | 0.0538 ± 0.0043 | 0.0567 ± 0.0002 | 0.05153 ± 0.00031
COCC(=O)Nc1c(I)c(C(=O)NCC(O)CO)c(I)c(C(=O)N(C)CC(O)CO)c1I (configuration not stated) [Iopromide] | 0.259 ± 0.016 | 0.329 ± 0.021 | 0.289 ± 0.014 | 0.237 ± 0.0091 | 0.188 ± 0.0057 | 0.156 ± 0.013 | 0.491 ± 0.0086 | 0.464 ± 0.028 | 0.213 ± 0.022 | 0.257 ± 0.043 | 0.464 ± 0.037 | 0.401 ± 0.019 | 0.349 ± 0.018
CNc1ncnc2c1ncn2[C@@H]1O[C@H](CO)[C@@H](O)[C@H]1O [N6-methyladenosine] | 0.283 ± 0.008 | 0.334 ± 0.023 | 0.263 ± 0.0068 | 0.261 ± 0.012 | 0.189 ± 0.003 | 0.15 ± 0.0032 | 0.343 ± 0.044 | 0.416 ± 0.023 | 0.21 ± 0.0029 | 0.209 ± 0.0066 | 0.539 ± 0.094 | 0.28 ± 0.065 | 0.364 ± 0.0048
O=C1C(O)=C(O)C(=O)C(O)=C1O [Tetrahydroxy-1,4-quinone hydrate] | 0.231 ± 0.0052 | 0.29 ± 0.02 | 0.275 ± 0.0064 | 0.19 ± 0.018 | 0.1568 ± 0.0015 | 0.142 ± 0.0053 | 0.349 ± 0.089 | 0.427 ± 0.082 | 0.206 ± 0.021 | 0.226 ± 0.0024 | 0.5 ± 0.021 | 0.399 ± 0.012 | 0.333 ± 0.0084
CC1(C)O[C@@H]2C[C@H]3[C@@H]4C[C@H](F)C5=CC(=O)CC[C@]5(C)[C@H]4[C@@H](O)C[C@]3(C)[C@]2(C(=O)CO)O1 [Flurandrenolide] | 0.223 ± 0.0092 | 0.289 ± 0.015 | 0.2518 ± 0.0025 | 0.174 ± 0.022 | 0.161 ± 0.01 | 0.131 ± 0.0031 | 0.282 ± 0.038 | 0.448 ± 0.035 | 0.216 ± 0.0087 | 0.239 ± 0.0036 | 0.417 ± 0.041 | 0.406 ± 0.01 | 0.338 ± 0.011

Reference: the supplement of paper PMC9262897, “Low-cost anti-mycobacterial drug discovery using engineered E. coli” (Nature Communications, 2022)
